# Where “and” joins values, the source holds several entries; their conditions need not be identical. Equal values may be shown once. Results filed as inconclusive are left out. Where a call stands in place of a potency, no number is given. Calls of active or inactive are those of the source. The call rests on the fitted dose curve; in most records, active means well fitted curve in the direction sought with a large enough effect; inconclusive means small, poorly fitted or top-dose-only effect, or another doubt; inactive means no such curve, though single readings can be large; an effect the other way counts as inactive or inconclusive.
# What was measured:
# [1] = P-glycoprotein substrates identified in KB-8-5-11 adenocarcinoma cell line, qHTS therapeutic library screen (AID 1346987); further: nearly all actives have a fitted effect of over 65% in size; further: potency means the concentration at half of the fitted maximal effect
# How it was run: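 Steps: plate 500 KB-8-5-11 cells/well in DMEM + 10% FCS (colchicine removed); pin compounds in dose-response; incubate 72 h, 37 degree C, 5% CO2; add CellTiter-Glo, 5 min; read luminescence.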
# [2] = NS1 protein of Zika virus - qHTS assay to identify small molecule inhibitors in human HEK 293 cells (AID 1347053); further: nearly all actives have a fitted effect of over 55% in size; further: potency means the concentration at half of the fitted maximal effect
# How it was run: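 HEK 293 cells pretreated with compound for 1 h, then infected with ZIKV MR766 (MOI 0.5) for 24 h at 37 C. NS1 detected by TR-FRET with two anti-NS1 antibodies; normalized to uninfected (0%) and infected (100%) wells.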
# [3] = qHTS of pediatric cancer cell lines to identify multiple opportunities for drug repurposing: Primary screen for TC32 cells (AID 1347089); further: nearly all actives have a fitted effect of over 60% in size; further: potency means the concentration at half of the fitted maximal effect
# How it was run: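 In the primary qHTS, MIPE compounds were tested at 11 concentrations (0.78 nM to 46 µM) and NPC compounds at 8 (0.59 nM to 46 µM) on TC32 cells for 48 h. CellTiter-Glo luminescence gave viability.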
# [4] = qHTS of pediatric cancer cell lines to identify multiple opportunities for drug repurposing: Primary screen for DAOY cells (AID 1347090); further: nearly all actives have a fitted effect of over 55% in size; further: potency means the concentration at half of the fitted maximal effect
# How it was run: (§1)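 Cell viability, CellTiter-Glo luminescence; 500-1,000 cells/well, 8- or 11-point titration, 48 h compound exposure at 37 degrees C, 5% CO2. Controls: DMSO neutral, bortezomib 2.3 µM final as positive.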
# [5] = qHTS of pediatric cancer cell lines to identify multiple opportunities for drug repurposing: Primary screen for SJ-GBM2 cells (AID 1347091); further: potency means the concentration at half of the fitted maximal effect
# How it was run: as §1
# [6] = qHTS of pediatric cancer cell lines to identify multiple opportunities for drug repurposing: Primary screen for A673 cells (AID 1347092); further: nearly all actives have a fitted effect of over 45% in size; further: potency means the concentration at half of the fitted maximal effect
# How it was run: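 48 h compound exposure, A673, 500-1,000 cells/well, 37 degrees C/5% CO2. MIPE: 11-point, 0.78 nM-46 µM; NPC: 8-point, 0.59 nM-46 µM (final). Readout CellTiter-Glo luminescence after 15 min RT.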
# [7] = qHTS of pediatric cancer cell lines to identify multiple opportunities for drug repurposing: Primary screen for BT-37 cells (AID 1347094); further: potency means the concentration at half of the fitted maximal effect
# How it was run: (§2)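 Phenotypic viability qHTS, 48 h compound exposure, CellTiter-Glo luminescence read-out; multi-concentration dosing so that potency and efficacy derive directly from the primary screen's curves.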
# [8] = qHTS of pediatric cancer cell lines to identify multiple opportunities for drug repurposing: Primary screen for NB-EBc1 cells (AID 1347095); further: potency means the concentration at half of the fitted maximal effect
# How it was run: as §2
# [9] = qHTS of pediatric cancer cell lines to identify multiple opportunities for drug repurposing: Primary screen for U-2 OS cells (AID 1347096); further: nearly all actives have a fitted effect of over 50% in size
# How it was run: (§3)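 Cells (500-1,000/well) rested 5 h, then received compounds for 48 h; metabolically active cells were measured by CellTiter-Glo luminescence. Final concentrations spanned up to 46 µM (MIPE, 11-point) or 0.59 nM-46 µM (NPC, 8-point) in primary screens, 11-point in follow-ups.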
# [10] = qHTS of pediatric cancer cell lines to identify multiple opportunities for drug repurposing: Primary screen for SK-N-MC cells (AID 1347093); further: potency means the concentration at half of the fitted maximal effect
# How it was run: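 Metabolically active cells were quantified by ATP-dependent luminescence (CellTiter-Glo, 15 min at room temperature) following 48 h treatment. Cells had been plated at 500-1,000 per well and settled for 5 h beforehand.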
# [11] = qHTS of pediatric cancer cell lines to identify multiple opportunities for drug repurposing: Primary screen for Saos-2 cells (AID 1347097); further: nearly all actives have a fitted effect of over 40% in size; further: potency means the concentration at half of the fitted maximal effect
# How it was run: as §2
# [12] = qHTS of pediatric cancer cell lines to identify multiple opportunities for drug repurposing: Primary screen for SK-N-SH cells (AID 1347098); further: nearly all actives have a fitted effect of over 65% in size; further: potency means the concentration at half of the fitted maximal effect
# How it was run: as §3
# [13] = qHTS of pediatric cancer cell lines to identify multiple opportunities for drug repurposing: Primary screen for NB1643 cells (AID 1347099); further: nearly all actives have a fitted effect of over 50% in size; further: potency means the concentration at half of the fitted maximal effect
# How it was run: as §2
Structure (SMILES),Potency [1],Potency [2],Potency [3],Potency [4],Potency [5],Potency [6],Potency [7],Potency [8],Potency [9],Potency [10],Potency [11],Potency [12],Potency [13]
O=C1CCCC2=C1C(c1[nH]ncc1Cl)N=C(Nc1nc3ccccc3o1)N2 (centres undefined),inactive,inactive,inactive,inactive,inactive,inactive,inactive,inactive,inactive,–,–,–,–
CCOc1cc(N2CCC(O)CC2)ccc1Nc1ncc2c(n1)N(C)c1ccccc1C(=O)N2C,18.4 µM (active),inactive,23.4 µM (active),–,–,0.0047 µM (active),0.0544 µM (active),0.833 µM (active),–,0.332 µM (active),0.118 µM (active),–,–
COc1ccc(CC2=NN3C([C@@H](CCc4ccccc4)[C@@H](C)O)=NC(C)C3C(=O)N2)cc1OC (some centres undefined),inactive,inactive,inactive,inactive,inactive,inactive,inactive,inactive,inactive,–,inactive,–,–
N#Cc1ccc(C(c2ccc(C#N)cc2)n2cncn2)cc1,inactive,inactive,inactive,–,inactive,–,–,inactive,inactive,–,–,–,–
Oc1cccc(-c2nc(N3CCOCC3)c3oc4ncccc4c3n2)c1,108 nM (active) and 517 nM (active),2.7 µM (active),0.758 µM (active),2.15 µM (active),0.0855 µM (active),2.15 µM (active),0.444 µM (active),0.191 µM (active),–,0.0481 µM (active),0.34 µM (active),–,–
CCCS(=O)(=O)Nc1ccc(F)c(C(=O)c2c[nH]c3ncc(-c4ccc(Cl)cc4)cc23)c1F,inactive,inactive,inactive,18.7 µM (active),18.7 µM (active),9.35 µM (active),–,–,–,10.5 µM (active),–,4.82 µM (active),–
COc1cc2c(cc1OC)CN(CCc1ccc(NC(=O)c3cccc4c(=O)c5cccc(OC)c5[nH]c34)cc1)CC2,inactive,inactive,inactive,–,inactive,4.69 µM (active),inactive,inactive,inactive,10.5 µM (active),inactive,12.1 µM (active),7.43 µM (active)
CCN(CC)CCCC(C)Nc1nc(C)cc(Nc2ccc3nc(C)cc(N)c3c2)n1 (centres undefined),inactive,inactive,inactive,inactive,inactive,–,inactive,inactive,inactive,inactive,–,–,–
CS(=O)(=O)Oc1ccc2c(NC(N)=O)c(C(=O)c3ccc(Cl)cc3Cl)oc2c1,inactive,inactive,inactive,14.8 µM (active),3.32 µM (active),2.35 µM (active),3.43 µM (active),4.18 µM (active),–,1.48 µM (active),–,15.2 µM (active),3.72 µM (active)
Cc1cc(C=c2sc3nc4ccccc4n3c2=O)c(C)n1-c1ccccc1,inactive,inactive,inactive,inactive,–,inactive,–,inactive,inactive,inactive,–,inactive,–
CC(=O)NC(C)c1ccc(Oc2ccc(OC(C)C)cc2)cc1 (centres undefined),inactive,inactive,inactive,–,–,23.5 µM (active),–,–,inactive,13.2 µM (active),18.7 µM (active),inactive,–
Cc1cnc(Nc2ccc(OCCN3CCCC3)cc2)nc1Nc1cccc(S(=O)(=O)NC(C)(C)C)c1,inactive,inactive,inactive,inactive,inactive,–,inactive,inactive,inactive,18.7 µM (active),inactive,–,23.5 µM (active)
CNC(=O)c1ccc(N2C(=S)N(c3ccc(C#N)c(C(F)(F)F)c3)C(=O)C2(C)C)cc1F,inactive,inactive,inactive,inactive,–,inactive,inactive,inactive,inactive,inactive,inactive,–,inactive
C[C@@H]1CN(Cc2ccc(F)cc2)[C@@H](C)CN1C(=O)c1cc2c(C(=O)C(=O)N(C)C)cn(C)c2cc1Cl,inactive,inactive,inactive,–,–,14.8 µM (active),inactive,–,–,0.0372 µM (active),–,–,–
O=C(c1cc(Cc2n[nH]c(=O)c3ccccc23)ccc1F)N1CCN(C(=O)C2CC2)CC1,inactive,inactive,16.5 µM (active),–,–,5.9 µM (active),–,10.5 µM (active),inactive,7.43 µM (active),–,–,–
Clc1ccc(Nc2nnc(Cc3ccncc3)c3ccccc23)cc1,inactive,inactive,inactive,–,inactive,–,–,inactive,inactive,2.35 µM (active),inactive,–,inactive
CCc1cc(Nc2nccc(-c3c(-c4ccc(OC)c(C(=O)Nc5c(F)cccc5F)c4)nc4ccccn34)n2)c(OC)cc1N1CCC(N2CCN(S(C)(=O)=O)CC2)CC1,inactive,26.4 µM (active),inactive,–,inactive,–,–,–,inactive,–,18.7 µM (active),21.5 µM (active),inactive
CC(c1cc2ccccc2s1)N(O)C(N)=O (centres undefined),inactive,inactive,inactive,inactive,inactive,inactive,inactive,inactive,inactive,inactive,inactive,inactive,inactive
N#CC[C@H](C1CCCC1)n1cc(-c2ncnc3[nH]ccc23)cn1,26.4 µM (active),inactive,inactive,–,–,23.5 µM (active),–,inactive,inactive,23.5 µM (active),inactive,inactive,–
C[C@]1(c2nc3c(C(N)=O)cccc3[nH]2)CCCN1,inactive,inactive,inactive,–,–,14.8 µM (active),–,–,inactive,1.18 µM (active),20.9 µM (active),–,9.35 µM (active)
COc1ccc(-c2oc3cc(OC)ccc3c2C(=O)c2ccc(C#N)cc2)cc1,inactive,inactive,inactive,–,–,0.0935 µM (active),0.685 µM (active),7.43 µM (active),inactive,4.18 µM (active),–,24.1 µM (active),–
Cc1cccc(-c2nn(C(=S)Nc3ccccc3)cc2-c2ccnc3ccccc23)n1,inactive,inactive,inactive,inactive,–,inactive,inactive,inactive,inactive,inactive,–,–,inactive
COc1ccc(CCN2CCN(CCCc3ccccc3)CC2)cc1OC,inactive,inactive,inactive,inactive,inactive,–,–,–,inactive,18.7 µM (active),–,inactive,–
